Abeta rescue: compounds reversing amyloid beta toxicity in yeast; yeast expressing A-beta42, growth rescue, OD600, 48 h; response scale: 0% DMSO, 100% iron-clioquinol control; Potency, µM (doses to about 46.1 µM), hits mostly activators; 410,000 compounds, 0.063% hits; further: nearly all actives have a fitted effect of over 55% in size
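Yeast growth medium received pinned compounds, then yeast cells expressing toxic A-beta were added; plates incubated at 30 C for 48 hr. Growth read as absorbance at 600 nm, normalized to DMSO and equimolar FeCl3 plus clioquinol controls.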
aSyn yeast inh: rescues yeast growth from alpha-synuclein toxicity; Yeast expressing alpha-synuclein, growth rescue, BacTiter-Glo, 24 h; Potency, µM (series often up to 46.1 µM), usual class: activators; 370,000 compounds, 0.14% hits; AID 652106; further: nearly all actives have a fitted effect of over 65% in size
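Readout is rescue of growth in alpha-synuclein-expressing yeast, so inhibitors of toxicity appear as activators. Growth after 24 hr at 30 deg C in galactose medium is quantified by luminescence.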
TDP-43 yeast inh: TDP-43 toxicity inhibition in yeast; Potency, µM (series often up to 46.1 µM), hits mostly activators; 410,000 compounds, 1.8% hits; TDP-43 expressing yeast growth rescue, BacTiter-Glo, 24 h; further: nearly all actives have a fitted effect of over 50% in size
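Galactose-induced TDP-43 yeast, OD600=0.02, compound pinned; 24 hr, 30 deg C; BacTiter-Glo luminescence for growth. Inhibitors of TDP-43 toxicity read as activators.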
FUS suppressor: FUS proteinopathy suppression in yeast. 390,000 compounds, 0.24% hits. Potency, µM (top dose mostly 76.6 µM), actives largely listed as activators. S. cerevisiae FUS-expressing, growth rescue, OD600, 24 h; further: nearly all actives have a fitted effect of over 55% in size
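Cultures pregrown in 2.5% raffinose medium are shifted to minimal medium containing 2% galactose to express toxic FUS. Compounds are tested at several concentrations. After 24hr at 30C, growth is quantified at 600 nm absorbance.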
Hits are given with their value; n = inactive; u = inconclusive; x = no result given; [ ] = remark or other dose. In the library only some 2.1% were active in any assay of this set; here they are far more common. The call rests on the fitted dose curve; in most records, active means well fitted curve in the direction sought with a large enough effect; inconclusive means small, poorly fitted or top-dose-only effect, or another doubt; inactive means no such curve, though single readings can be large; an effect the other way counts as inactive or inconclusive.

SMILES	Abeta rescue	aSyn yeast inh	TDP-43 yeast inh	FUS suppressor
CC(C)CNS(=O)(=O)c1ccc(OCC(=O)Nc2ccc3c(c2)OCCO3)cc1	n	n	n	n
c1ccc(-c2nn3c(C4CCCCC4)nnc3s2)nc1	n	n	n	n
COc1ccc(OCCNc2cc(N3CCOCC3)ccc2[N+](=O)[O-])cc1	n	n	u	n
COc1cc2c(C(=O)N3CCN(c4ccccc4)CC3)c(C)oc2cc1Br	n	n	n	n
O=C(Nc1ccc(Br)c(C(F)(F)F)c1)c1ccccc1	n	n	8.91µM	x
O=C(c1cc(-c2ccccc2)n[nH]1)N1CCc2c([nH]c3ccccc23)C1c1ccccn1 (stereo unspecified)	u	u	18µM	u
Cc1ccc(O)c(N)c1	n	n	n	n
Cc1c(C(=O)Nc2ccc3c(c2)OCCO3)sc2ncnc(N3CCCCC3C)c12 (stereo unspecified)	n	n	16µM	n
CCOC(=O)Cn1c(CN2CCc3ccccc3C2)nc2c1c(=O)n(C)c(=O)n2C	n	n	n	n
COC(=O)c1c(NC(=O)C2Cc3ccccc3C(=O)O2)sc2c1CCCC2 (stereo unspecified)	n	n	n	n
Cc1ccc(CN=c2c([N+](=O)[O-])nn(-c3ccc(Cl)cc3)n2O)cc1	u	n	11µM	n
COc1cc(OC)cc(-c2nnc(SCc3cccnc3)o2)c1	n	n	u	n
CC(=O)Nc1ccc(NC(=O)c2nc(SCc3ccccc3F)ncc2Cl)cc1	x	32µM	x	x
CC(=O)N(Cc1c(C)nn(-c2ccccc2)c1Cl)c1ccc(Cl)cc1	n	n	n	n
COc1ccc2c(c1OC)C(=O)NC(C)=C(C(=O)OC(C)(C)C)C2O (stereo unspecified)	n	16µM	n	n
Cc1csc(NC(=O)CCc2c(C)nc3cc(-c4ccc(Cl)cc4)nn3c2C)n1	n	n	n	n
C/C(=N\Nc1nc(C)c(C)s1)c1ccc([N+](=O)[O-])cc1	n	n	13µM	n
CCOc1ccc(-c2nc(CSCC(=O)N3CCN(c4cccc(C(F)(F)F)c4)CC3)c(C)o2)cc1	n	x	n	22µM
CSc1ncc(Cl)c(C(=O)Nc2cccc(Cl)c2)n1	n	n	22µM	n
CC(C)(C)c1ccc2c(c1)OC(C(=O)N/N=C\c1ccc(-c3cccc(C(=O)O)c3)o1)CO2 (stereo unspecified)	n	n	n	u
COc1ccc(Cl)cc1NC(=O)C1CCCN(c2ncnc3c2nc2n3CCCCC2)C1 (stereo unspecified)	n	n	14.1µM	n
N#C/C(=C\c1ccccn1)c1nc2ccccc2s1	u	n	18µM	n
S=C(Nc1cccc2ccccc12)NC1CCCCC1	13µM	n	n	n
Cc1ccc(S(=O)(=O)Nc2ccc3c(c2)OCCO3)cc1	n	n	n[9.22 µM]	n
C=CCSc1nc2sc3c(c2c(=O)n1-c1ccccc1)CCN(C)C3	n	n	n	n
SMILES	Abeta rescue	aSyn yeast inh	TDP-43 yeast inh	FUS suppressor
O=C(O)c1ccc(N/N=C/c2ccc(-c3ccccc3)cc2)cc1	n	n	5.6µM	n
O=C(CC(O)CCc1ccccc1)c1ccc(O)cc1 (stereo unspecified)	u	n	10µM	n
O=C(c1cccs1)N1CCc2c([nH]c3ccccc23)C1c1ccccn1 (stereo unspecified)	n	n	u	n
O=C(CSc1ccc2c(c1)OCCO2)Nc1ccc(Cl)cn1	n	n	11µM	n
COc1ccc(C2=Nn3c(nnc3-c3ccccc3Cl)SC2)cc1OCC1CC1	n	x	x	n
Cc1c(Cc2ccccc2)sc(NC(=O)c2ccco2)c1C(N)=O	n	n	n	n
CC1CCCCN1C(=O)c1cccc(NC2=C(Cl)C(=O)N(Cc3ccccc3)C2=O)c1 (stereo unspecified)	n	n	18µM	n
CC(=O)Nc1c(C)ccc([N+](=O)[O-])c1C	n	n	n	n
CC1Oc2ccccc2N(CC(=O)NCc2ccc3c(c2)OCO3)C1=O (stereo unspecified)	n	n	n	n
CCOc1ccc2ncc(C(=O)c3ccc(OC)cc3)c(N3CCN(CC)CC3)c2c1	n	n	n	n
Cc1csc2ncnc(N3CCN(S(=O)(=O)c4cccc(C(F)(F)F)c4)CC3)c12	n	n	18µM	x
O=C(NCc1ccncc1)c1ccc(Cn2cc(C(F)(F)F)ccc2=O)cc1	n	u	n	n
Cn1c(COc2cccc3ccccc23)nnc1SCC(=O)OC1CCCCC1	n	u	25µM	u
COc1ccc(C(O)c2nc(-c3cccc(F)c3)cs2)cc1 (stereo unspecified)	n	u	14µM	n
COc1cc2c(cc1OC)CN(C(=O)/C=C/c1ccc([N+](=O)[O-])cc1)CC2	n	n	n	n
COc1ccc(/C=C2/C(=O)ON=C2c2ccccc2)cc1OC	n	13µM	u	n
Cc1cc(C)cc(OCC(=O)NNC(=O)c2ccccn2)c1	u	u	20µM	n
CCN=C1S/C(=C\c2cn(CC)c3ccccc23)C(=O)N1CC	n	n	18µM	n
Cc1ccc(S(=O)(=O)N2CN(Cc3ccco3)c3nc4ccccc4nc32)cc1	n	n	n	n
CC(=O)Nc1cccc(-c2nc3ccc(NC(C)=O)cc3s2)c1	n	n	n	n
COc1ccc2sc(N(Cc3cccnc3)C(=O)CCc3ccccc3)nc2c1	n	x	n	u
CC(C)C[C@H]1CNC(=S)N1CC1CCN(CCC2CCCC2)CC1	n	n	n	n
N#Cc1cccn1-c1nccs1	n	n	n	n
C[C@H](CO)N1C[C@H](C)[C@@H](CN(C)S(=O)(=O)c2ccccc2)Oc2c(NC(=O)NC3CCCCC3)cccc2C1=O	n	n	n	32µM
O=C(Nc1ccc(F)c(F)c1)c1ccccc1-c1ccccc1	7.1µM	n	u	x
SMILES	Abeta rescue	aSyn yeast inh	TDP-43 yeast inh	FUS suppressor
Cc1cc(C)c(S(=O)(=O)N2CCN(C(=O)c3ccc(-n4nc(C)c(Cl)c4C)cc3)CC2)c(C)c1	n	n	u	16µM
COc1ccc(OC)c(C(=O)c2coc3ccc(OC(C)=O)cc23)c1	n	n	n[0.397 µM]	n
COc1ccc(CN2C(=O)C(CC(=O)NC3CCCCC3)CC(C(=O)N(C)C)=C2C)cc1 (stereo unspecified)	n	3.55µM	n	n
CCOC(=O)Cn1nc(/C=C/c2ccc(C)cc2)ccc1=O	n[9.22 µM]	n	u	n
Cc1cc(C)n(CC(O)Cn2c3ccc(Br)cc3c3cc(Br)ccc32)c(=O)n1 (stereo unspecified)	n	n	n	u
Fc1ccc2cc(CCO[C@H]3CCCCO3)ncc2c1	n	n	n	n
Cc1ccc2ccc(C(Nc3ccccc3)c3ccc(F)cc3)c(O)c2n1 (stereo unspecified)	u	n	3.16µM	n
O=c1c2c3nc4ccccc4nc3n(/N=C/c3ccccn3)c2ncn1-c1ccccc1	u	n	n	u
O=C(Nc1ccccc1)OCC1CCCO1 (stereo unspecified)	n	n	n	n
CCc1ccc(OCC(=O)NNC(=O)c2cnccn2)c(Br)c1	25µM	u	25µM	n
O=C(COC(=O)CCNS(=O)(=O)c1ccccc1)NC1CC1	n	n	n	n
CSc1ccccc1C(=O)Nc1cccc(N(C)S(C)(=O)=O)c1	n	n	n	n
COc1cccc(C(NC(C)=O)c2nc(-c3cccc(C(F)(F)F)c3)cs2)c1 (stereo unspecified)	n	n	u	n

Bioassay records deposited in PubChem by National Center for Advancing Translational Sciences (NCATS).
